# Assay results as given in PubChem BioAssay AID1159580 (chemical genetic matrix, 2015).
# Hit rate of the full screen: of about 5,500 compounds, about 2,000 (36%) were called active. Another 18% or so got no clear call; they are omitted. This is one part of the list. Unmarked numbers belong to inactive results. Cut-off read from the data, not from the text of the source: active = normalized growth mostly below about 0.91 (no sharp cut-off); inconclusive = no clear call, values can overlap the other calls; inactive = mostly above about 0.92.
# Experiment: chemical genetic growth profiling, strain panel (AID 1159580);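 note: tested at 20 µM; growth read once vehicle control cultures reached saturation at 30 °C; 1 = growth at the plate median or of vehicle wells; lower values mean less growth of the strain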
# Details: growth OD
compound,measurement,setting,value
COc1cc2c(cc1OC)CC(=O)OC2,normalized growth,"S. cerevisiae deletion strains, locus YAL013W, strain DEP1, active compounds read low",0.985
same,normalized growth,"S. cerevisiae deletion strains, locus YBR229C, strain ROT2, active compounds read low",0.984
same,normalized growth,"S. cerevisiae deletion strains, locus YCL061C, strain MRC1, active compounds read low",1
same,normalized growth,"S. cerevisiae deletion strains, locus YDL101C, strain DUN1, active compounds read low",0.984
same,normalized growth,"S. cerevisiae deletion strains, locus YDR150W, strain NUM1, active compounds read low",0.966
same,normalized growth,"S. cerevisiae deletion strains, locus YEL061C, strain CIN8, active compounds read low",1
same,normalized growth,"S. cerevisiae deletion strains, locus YGR078C, strain PAC10, active compounds read low",1.01
same,normalized growth,"S. cerevisiae deletion strains, locus YHR030C, strain SLT2, active compounds read low",1.06
same,normalized growth,"S. cerevisiae deletion strains, locus YHR087W, strain rtc3, active compounds read low",0.997
same,normalized growth,"S. cerevisiae deletion strains, locus YJR043C, strain POL32, active compounds read low",0.993
same,normalized growth,"S. cerevisiae deletion strains, locus YJR075W, strain HOC1, active compounds read low",0.995
same,normalized growth,"S. cerevisiae deletion strains, locus YKL190W, strain CNB1, active compounds read low",1
same,normalized growth,"S. cerevisiae deletion strains, locus YLR039C, strain RIC1, active compounds read low",1.23 [resistant] (active)
same,normalized growth,"S. cerevisiae deletion strains, locus YLR058C, strain SHM2 (second series), active compounds read low",0.994
same,normalized growth,"S. cerevisiae deletion strains, locus YLR085C, strain ARP6, active compounds read low",1.03
same,normalized growth,"S. cerevisiae deletion strains, locus YLR262C, strain YPT6, active compounds read low",1.16
same,normalized growth,"S. cerevisiae deletion strains, locus YML094W, strain GIM5, active compounds read low",0.999
same,normalized growth,"S. cerevisiae deletion strains, locus YMR219W, strain ESC1, active compounds read low",0.971
same,normalized growth,"S. cerevisiae deletion strains, locus YMR263W, strain SAP30, active compounds read low",0.994
same,normalized growth,"S. cerevisiae deletion strains, locus YNL128W, strain TEP1, active compounds read low",1
same,normalized growth,"S. cerevisiae deletion strains, locus YNL153C, strain GIM3, active compounds read low",1.03
same,normalized growth,"S. cerevisiae deletion strains, locus YNL298W, strain CLA4 (second series), active compounds read low",1.04
same,normalized growth,"S. cerevisiae deletion strains, locus YNL322C, strain KRE1, active compounds read low",0.979
same,normalized growth,"S. cerevisiae deletion strains, locus YNR030W, strain Alg12, active compounds read low",1.02
same,normalized growth,"S. cerevisiae deletion strains, locus YPL055C, strain LGE1, active compounds read low",0.935
same,normalized growth,"S. cerevisiae deletion strains, locus YPL241C, strain CIN2, active compounds read low",1
same,normalized growth,"S. cerevisiae deletion strains, locus YPR135W, strain CTF4, active compounds read low",1.04
same,normalized growth,"S. cerevisiae strains, strain wild type, active compounds read low",1.01
